Rab9 promoter act: activators of Rab9 promoter | Huh7 Rab9 promoter-luciferase reporter, luminescence, 24 h | Potency, µM (doses to about 9.22 µM), inactives show at the top dose activation, negative = inhibition, most hits filed as activators | hit rate 2.8% among 320,000; note: % of control where 0% means no effect; nearly all actives have a fitted effect of over 60% in size
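Measured in stably transfected Huh7 cells bearing a Rab9 promoter–luciferase construct: 24 h compound treatment at 37 °C, followed by luminescence detection.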
NPC1 prom act: NPC1 promoter activation | Potency, µM (titrated, usually from 9.22 µM), inactives show at the top dose activation, usual class: activators | Huh7 NPC1 promoter luciferase reporter, 24 h | hit rate 2.4% among 320,000 | AID 485313; note: % of control where 0% means no effect; nearly all actives have a fitted effect of over 60% in size
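Stable NPC1-promoter luciferase Huh7 line; cpd (DMSO) 24 h, 37 °C, 5% CO2; Amplite luciferase reagent 10 min RT; luminescence readout. qHTS format.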
ELG1 genotox: induces genotoxicity in HEK293T cells with luciferase-tagged ELG1. AID 504466. HEK293T ELG1-luciferase reporter, luminescence, 16 h. hit rate 1.3% among 330,000. Potency, µM (series often up to 46 µM), without a hit: top-dose activity change, positive = activation, actives largely listed as activators; note: % of control where 0% means no effect; nearly all actives have a fitted effect of over 60% in size
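DMSO vehicle served as control against compound-treated ELG1-luciferase HEK293T cells; exposure lasted 16 hr at 37 °C and 5% CO2, followed by ONE-Glo luminescence detection after 30 min.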
SMN2 splice enh: increases expression of the SMN2 splice variant; HEK293 SMN2-luciferase splicing reporter, luminescence, 30-36 h; Potency, µM (doses to about 46.1 µM), inactives show at the highest dose activity change, positive = activation, hits mostly activators; hit rate 2.8% among 210,000; note: % of control where 0% means no effect; nearly all actives have a fitted effect of over 55% in size
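HEK293 cells carry an SMN2 minigene-luciferase reporter in which exon 7 inclusion puts luciferase in frame. Cells were seeded at 2000 cells/well, attached for 10-12 hours, then exposed to compounds for 30-36 hours at 37C before ONE-Glo luminescence.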
FLuc counter: inhibits or activates purified firefly luciferase, miR-21 counter-screen; P08659; Potency, µM (top dose mostly 57.5 µM), without a hit: at the highest dose activity change, negative = inhibition, actives largely listed as inhibitors; hit rate 6.9% among 360,000; purified FLuc, Km substrates, luminescence inhibition;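 note: plate controls were vehicle for no effect and reference inhibitor for full effect; nearly all actives have a fitted effect of over 55% in size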
Target sequence (P08659 whole entry, looked up): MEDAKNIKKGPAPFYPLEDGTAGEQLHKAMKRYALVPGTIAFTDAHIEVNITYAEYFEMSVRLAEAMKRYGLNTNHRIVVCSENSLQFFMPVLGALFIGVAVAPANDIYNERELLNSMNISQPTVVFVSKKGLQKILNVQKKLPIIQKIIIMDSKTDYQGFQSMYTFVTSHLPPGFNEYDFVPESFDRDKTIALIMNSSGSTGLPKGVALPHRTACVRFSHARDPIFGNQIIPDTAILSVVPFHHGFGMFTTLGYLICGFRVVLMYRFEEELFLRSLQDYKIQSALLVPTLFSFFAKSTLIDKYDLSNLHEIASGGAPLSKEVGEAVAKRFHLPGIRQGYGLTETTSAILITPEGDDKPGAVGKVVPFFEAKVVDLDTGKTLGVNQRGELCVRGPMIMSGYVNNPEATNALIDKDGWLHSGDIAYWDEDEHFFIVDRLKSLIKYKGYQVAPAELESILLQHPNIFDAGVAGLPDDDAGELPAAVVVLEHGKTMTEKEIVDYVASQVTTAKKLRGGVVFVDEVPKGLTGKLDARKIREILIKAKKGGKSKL
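Biochemical qHTS of compounds, final roughly 60 µM downward over six points, against 10 nM purified firefly luciferase using Km concentrations of substrates (10 uM D-luciferin, 10 uM ATP) in Tris acetate pH 7.5 buffer; luminescence output.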
* marks the source's active call; other numbers are inactive results; ? = inconclusive; . = no result shown. The list is not random: actives were taken first. Their share in the collection is about 7.5%. Calls come from the whole dose curve; as a rule, active = well fitted curve in the direction sought with a large enough effect; inconclusive = small, poorly fitted or top-dose-only effect, or another doubt; inactive = no such curve, though single readings can be large; an effect the other way counts as inactive or inconclusive. Potency is the fitted concentration of half-maximal effect.

SMILES	Rab9 promoter act	NPC1 prom act	ELG1 genotox	SMN2 splice enh	FLuc counter
COc1ccccc1NC(=O)c1cccs1	17.6%	14.3%	4.0%	-8.3%	-2.6%
COc1ccc(CNC(=O)C(c2ccco2)N(C(=O)c2ccccn2)c2ccccc2)cc1 (configuration not stated)	0.891µM*	0.891µM*	?	.	6.75µM*
CN(C)C(=O)c1cc(-c2ccccc2)no1	?	20.4%	?	?	?
Cc1cc(/C([O-])=C(/C(=S)Nc2ccc(F)cc2)[n+]2ccccc2)c(C)n1-c1ccc(F)cc1	22.4%	11.2%	4.5%	2.5%	?
Cc1nc2cc(NC(=O)NCc3ccco3)ccc2n1C	?	26.9%	14.6µM*	?	?
COc1cccc(/C=N/Nc2ncnc3scc(-c4ccccc4)c23)c1O	-25.6%	-9.4%	-2.9%	-74.5%	21.3µM*
O=Cc1ccc(OCC(=O)N2CCc3ccccc32)c(Br)c1	19.2%	5.6%	?	.	7.57µM*
COc1cc2nc(SCc3c(C)noc3C)n(CCC3=CCCCC3)c(=O)c2cc1OC	-0.6%	-2.0%	-1.5%	?	5.4%
COc1ccc(C(=O)N/N=C(\C)c2cccc(NC(=O)c3ccc(F)cc3)c2)c(OC)c1	29.7%	29.7%	2.7%	.	4.26µM*
Cc1cccc(C)c1NS(=O)(=O)c1ccc2c(c1)NC(=O)CO2	1.5%	-0.6%	-4.2%	-8.5%	1.6%
O=C(Cn1cc(SCc2cccc(Cl)c2)c2ccccc21)N1CCOCC1	?	21.2%	9.4%	.	19µM*
CCCCNC(=O)Cn1c(=O)n(C)c2ccccc21	-2.7%	-4.2%	-1.0%	13.2%	1.3%
CCOC(=O)c1sc2nc3n(c(=O)c2c1C)CCCCC3	?	?	?	6.7%	15.1µM*
CCOc1ccccc1N(C)C(=O)C1CCCN(c2ncnc3onc(-c4ccc(F)cc4)c23)C1 (configuration not stated)	.	.	.	.	3.0%
CSc1ccccc1NC(=O)c1cc(C(C)C)on1	?	?	11.6µM*	18.5%	21.3µM*
CCOc1cc(NC(=S)NCc2ccco2)c(OCC)cc1NC(=O)CC(C)C	-0.4%	7.2%	3.4%	-13.3%	-1.1%
CCn1c(=O)c(C(=O)Nc2ccc(C(C)=O)cc2)nc2ccccc21	.	.	.	27.7%	15.1µM*
Cc1ccc(NC(=O)Nc2ccc3c(c2)nnn3C)cc1C	?	?	12.6%	.	-7.1%
C#CCn1c(S(=O)(=O)Cc2ccccc2Cl)nc(-c2ccccc2)c1-c1ccccc1	-5.5%	-3.2%	-5.2%	5.62µM*	5.6%
O=C(Nc1nnc(S(=O)(=O)N2CCOCC2)s1)c1ccc(F)cc1	15.4%	2.9%	2.4%	.	-5.9%
CCSCc1nc2ccccn2c1Br	0.9%	-3.8%	2.4%	-1.0%	-12.9%
O=C(Nc1cc2c(cc1C(=O)O)OCCCO2)c1ccc(C(F)(F)F)cc1	2.82µM*	3.98µM*	18.3µM*	.	13.5µM*
Cc1cnc(NC(=O)NCC2CCCC(CNC(=O)Nc3ncc(C)s3)C2)s1 (configuration not stated)	-1.1%	-2.4%	-22.1%	.	-18.9%
Cc1ccc2c(c1)NC(=O)C(CC(=O)NCCCN1CCCC1)O2 (configuration not stated)	-2.9%	1.3%	-0.5%	-0.2%	-0.3%
CC1CC(C)(C)Nc2ccc(N=O)cc21 (configuration not stated)	17.8%	-8.0%	12.3%	-102.2%	-11.2%
SMILES	Rab9 promoter act	NPC1 prom act	ELG1 genotox	SMN2 splice enh	FLuc counter
COc1ccc(C2=Nn3c(nnc3-c3ccncc3)SC2)cc1	3.1%	5.4%	-8.0%	12.3%	-0.1%
O=C(Nc1ccc(C(=O)N2CCOCC2)cc1)c1cccc(Br)c1	14.1%	11.5%	?	.	-17.2%
CCCc1nnc(NC(=O)c2cc(=O)c3cc(C)c(C)cc3o2)s1	.	.	.	-3.1%	12µM*
O=C(O)C=C1CCN(c2ncc(C(F)(F)F)cc2Cl)CC1	?	?	7.6%	14.3%	19µM*
CCOC(=O)c1ccc(NC(=O)Nc2ccccn2)cc1	1.26µM*	2.51µM*	?	.	2.69µM*
CCCCOC(=O)Cn1c(=O)oc2ccc(C)cc21	2.1%	-0.7%	3.2%	8.3%	-13.5%
CCN1CCc2c(sc(N)c2C(N)=O)C1	0.3%	-0.3%	0.1%	-7.0%	0.7%
Cn1c(=NC(=O)c2ccco2)sc2ccccc21	?	?	4.11µM*	4.47µM*	2.69µM*
Cc1ccc(C(=O)NC(=S)Nc2ccc(-c3cc4ccccc4oc3=O)cc2)c(C)c1	-4.9%	-9.1%	-2.1%	9.3%	4.4%
O=C(Nc1ccccc1C(=O)OCc1cc(=O)n2ccsc2n1)c1ccccc1Cl	.	.	.	.	4.7%
COC(=O)CNC(=O)c1c(-c2c(Cl)cccc2Cl)noc1C	0.5%	-0.1%	0.0%	-6.3%	5.1%
Cc1sc2nc(-c3ccccn3)[nH]c(=O)c2c1-c1ccccc1	27.5%	24.2%	?	51.5%	10.7µM*
Cc1cc(C)c2c(=O)n(CC(=O)Nc3ccc(Br)c(C)c3)sc2n1	0.2%	0.7%	0.2%	.	8.49µM*
COc1ccc(OC)c(NC(=O)Nc2cc(NC(=O)Nc3cc(OC)ccc3OC)c(C)nc2C)c1	-3.0%	-5.0%	?	14.1µM*	6.2%
COc1ccc(-c2cc(O)cc(O)c2)cc1	?	?	6.51µM*	?	6.75µM*
CCc1ccc(Nc2ncnc3nc[nH]c23)cc1	2µM*	2.24µM*	?	.	10.7µM*
CCc1ccc(/C=C2\SC(=S)N(CCC(=O)N3CCN(C)CC3)C2=O)cc1	-6.4%	-5.7%	-1.4%	-39.8%	2.69µM*
Cc1cccc(C(=O)Nc2ccccc2SCc2cc(=O)c3cccc(C)c3[nH]2)c1	.	.	.	.	-12.7%
COc1cc(C=C(c2nc3ccccc3s2)c2nc3ccccc3s2)cc(OC)c1O	-4.5%	2.1%	-1.9%	-16.0%	15.1µM*
CN(C(=O)COC(=O)c1cc2ccccc2cc1O)C1CCCCC1	0.5%	7.4%	0.8%	.	19µM*
Clc1ccc(-c2csc(-c3ccno3)n2)cc1	2.0%	-0.2%	8.2%	.	?
CCOc1cc(C(=O)NCCN2C(=O)S/C(=C\c3cccnc3)C2=O)cc(OCC)c1OCC	-0.8%	-2.4%	-9.9%	-16.3%	2.2%
O=C(OCc1ccccc1)c1cccc(-c2nnn(Cc3ccccc3)n2)c1	17.3%	27.1%	?	7.94µM*	-2.8%
O=C(CSc1nc2ccccc2s1)Nc1ccc2c(c1)oc1ccccc12	23.6%	17.0%	8.3%	11.2µM*	-2.4%
O=C(CSc1cn(CC(=O)N2CCOCC2)c2ccccc12)N1CCOCC1	0.1%	1.6%	1.0%	.	-1.8%
O=C(Cc1cccs1)Nc1ccc(-c2nnn(CC(=O)N3CCOCC3)n2)cc1	18.6%	-0.5%	1.7%	-0.3%	?
Cc1ccc(C(=O)N/N=C\c2ccccc2[N+](=O)[O-])cn1	2.82µM*	3.55µM*	9.0%	12.6µM*	12µM*
Cc1ccnc(NC(=O)c2cccc(S(=O)(=O)N3CCN(c4ccccc4)CC3)c2)c1	?	20.3%	?	.	1.9µM*

Screening results deposited in PubChem BioAssay by National Center for Advancing Translational Sciences (NCATS).
